These results are taken from PubChem BioAssay.

SMILES strings stand for the structures.

Sequence of Dickkopf-related protein 1 (Homo sapiens) (O94907 whole entry, looked up): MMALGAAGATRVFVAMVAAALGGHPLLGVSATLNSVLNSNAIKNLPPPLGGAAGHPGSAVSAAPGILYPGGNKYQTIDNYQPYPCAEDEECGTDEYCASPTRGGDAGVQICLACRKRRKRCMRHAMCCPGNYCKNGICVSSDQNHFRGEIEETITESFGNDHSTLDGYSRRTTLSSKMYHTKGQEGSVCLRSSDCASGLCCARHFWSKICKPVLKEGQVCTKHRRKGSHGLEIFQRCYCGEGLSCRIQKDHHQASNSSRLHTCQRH

This assay addresses Dickkopf-related protein 1 (Homo sapiens) (UniProt O94907). In words: DKK1 binders on small-molecule microarrays, primary screen, biochemical, small-molecule microarray, 635 nm fluorescence scan (AID 1106).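 Note: score merges emission near 667 nm with signal to noise over three replicate slides.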 The note with it: DKK1 binding, higher = more signal.
In turn, `COc1cc2c(cc1O)C(C)N(Cc1ccc([N+](=O)[O-])o1)CC2` (stereo not given) returned a composite z-score of -0.0673. To `COCCOC(=O)N1C(=O)[C@@]2(c3cc(C#Cc4ccc(OC)cc4)ccc31)[C@H](c1ccc(O)cc1)N1[C@H](c3ccccc3)[C@H](c3ccccc3)OC(=O)[C@H]1[C@@H]2C(=O)N1CCCCCCC1` belongs 0.423; to `COc1ccc([Si](C)(C)[C@@H]2[C@@H](CC(=O)N(CCO)Cc3ccccc3)O[C@]3(C(=O)N(Cc4cccc(N5C(=O)c6cccc7cccc5c67)c4)c4ccccc43)[C@H]2C)cc1`, 0.816. `Cc1ccc(S[C@]2(C(=O)O)CC(=O)N(Cc3ccccc3Cl)[C@@H]2c2ccc(CO)cc2I)cc1`: the composite z-score stood at 1.18. In the case of `COC(=O)C1=CC(CCCO)=CC(C2CC2)N(C)C=C1C(=O)OC` (stereo not given) it was -0.673.

With `COCCOC(=O)N1C(=O)[C@@]2(c3cc(C#CCC(C(=O)OC)C(=O)OC)ccc31)[C@H](C(=O)N1CCc3cc(OC)c(OC)cc3C1)[C@H]1C(=O)O[C@H](c3ccccc3)[C@H](c3ccccc3)N1[C@@H]2c1ccc(OCCO)cc1`, the composite z-score was 0.943. Molecule `COc1ccc([Si](C)(C)[C@H]2[C@H](CCO)O[C@@]3(C(=O)N(Cc4cccc(N5C(=O)COc6ccccc65)c4)c4ccccc43)[C@@H]2C)cc1` gave a composite z-score of 0.125. Take `CN(C)CCCNC(=O)[C@@]1(C)c2ccccc2C(=O)N(Cc2ccccc2)[C@H]1c1ccc(CO)cc1`: the composite z-score is 0.0494. For the molecule `COC(=O)c1c2oc(c1C(=O)OC)C(=O)N(Cc1ccccc1)Cc1cn(nn1)C[C@H](Cc1ccccc1)NC(=O)N[C@H](CO)CC2`, the composite z-score was -0.0193. In the case of `[N-]=[N+]=NCc1ccccc1[C@H]1OC(c2ccc(OCCCO)cc2)=N[C@@]1(CCS(=O)(=O)c1ccccc1)C(=O)N1CCCCC1` it was -0.202; in that of `O=C(CS)NCCCCCNC(=O)[C@@H]1C[C@@H]2C(=O)N3CCC[C@H]3C(=O)N2[C@@H]1c1cccc(OCCO)c1`, 0.292; in that of `COCCOC(=O)N1C(=O)[C@@]2(c3cc(C#CCCO)ccc31)[C@H](C(=O)Nc1nc3ccccc3s1)[C@H]1C(=O)O[C@H](c3ccccc3)[C@H](c3ccccc3)N1[C@@H]2c1ccccc1OCCO`, 0.452.

`C[C@@H]1NC(=O)[C@@]23C(=O)N[C@@H](Cc4ccccc4)C2[C@H](C)[C@@]2(C)O[C@H]2C3/C=C/C/C=C\CNC(=O)[C@@H]2CCCN2C1=O` (stereo not given in full) showed a composite z-score of 0.0077. To `CCC[C@@H]1C[C@@]1(CCC)[C@@H](NC(=O)OCc1ccccc1)c1ccc(-c2ccccc2)cc1` belongs -0.496; to `CC[C@H]1C2=C3C(CC[C@H]4C(OCc5ccc(F)cc5C(F)(F)F)OC[C@](C)([C@@H]34)N(C(=O)OC(C)(C)C)C2)C(COC)C1COC` (stereo not given in full), -0.384. In the case of `CC(C)(C)OC(=O)CC[C@@]1(C(=O)NCc2ccccc2)N=C(c2ccc(OCCCO)cc2)O[C@@H]1c1ccccc1N=[N+]=[N-]` it was 0.0295; in that of `CCC(CC)C(O)C1C=CC2C(=O)N(c3ccccc3)C(=O)C2N1Nc1ccc(C(C)C)cc1` (stereo not given), -0.0563; in that of `C[C@H]1NC(=O)[C@@]23C(=O)N[C@@H](Cc4ccccc4)C2[C@H](C)[C@@]2(C)O[C@H]2C3/C=C/C/C=C\CNC(=O)[C@H](Cc2ccccc2)NC1=O` (stereo not given in full), 0.689. Consider `COCCOC(=O)N1C(=O)[C@@]2(c3cc(C#CC4=CCCCC4)ccc31)[C@H](C(N)=O)[C@H]1C(=O)O[C@H](c3ccccc3)[C@H](c3ccccc3)N1[C@@H]2c1ccccc1OCCO`, for which the composite z-score was 0.707.

On to `CCOC(=O)C[C@H]1[C@H](OC(=O)c2cc3ccccc3oc2=O)[C@@H](NC(=O)c2ccc(-c3ccccc3)cc2)c2cc(OCCCO)ccc2N1C(=O)c1ccc2ccccc2n1`, for which the composite z-score came out at 0.45.

With `COC(=O)[C@@]1(Cc2ccc(F)cc2)[C@H]2c3cc(C(=O)N(C)C)n(Cc4cc(F)cc5c4OCOC5)c3C[C@H]2CN1C(=O)c1ccccc1`, the composite z-score was -0.171. Molecule `COC(=O)[C@@]1(Cc2ccccc2)[C@@H]2C(=CC(=O)[C@H]2CC(=O)C(=O)N(C)C)CN1C(=O)c1ccccc1` had a composite z-score of -0.465. With `CN1C(=O)C2C=CC(C(O)c3ccc(F)cc3)N(Nc3ccccc3)C2C1=O` (stereo not given), the composite z-score was -0.463. To `CCCC[C@@H]1C[C@H]1[C@@H](NC(=O)c1ccccc1)c1ccc(C(F)(F)F)cc1` belongs -0.993; to `COc1ccc([Si](C)(C)[C@H]2[C@H](CCn3cc([C@H](O)c4ccccc4)nn3)O[C@@]3(C(=O)N(Cc4ccc(N5C(=O)c6cccc7cccc5c67)cc4)c4ccccc43)[C@@H]2C)cc1`, -0.858.

In the case of `C[N+](C)(C)CCCC[C@@H]1NC(=O)[C@H]2C[C@@H](C(=O)NCCCCCCN)[C@@H](c3ccc(O)cc3)N2C1=O`, the composite z-score is 0.0717.

In turn, `O[C@@H](Cc1ccccc1)[C@@H](/C=C/C1CC1)N(CC#Cc1ccccc1)Cc1cccc(Cl)c1` registered a composite z-score of -1.49.

`CCOC(=O)C[C@H]1[C@H](OC(=O)c2ccccc2-c2ccccc2)[C@@H](NC(=O)c2ccc(-c3ccccc3)cc2)c2cc(OCCCO)ccc2N1C(=O)c1ccc2ccccc2n1` gave a composite z-score of 0.204.

`CN(C)c1ccc(C(O)C2C=CC3C(=O)N(c4ccccc4)C(=O)C3N2Nc2ccc([N+](=O)[O-])cc2)cc1` (stereo not given) returned a composite z-score of -0.204. To `COC(=O)[C@@]1(Cc2ccc(OC)cc2)[C@H]2c3cc(C(=O)N4CCCC4)n(Cc4c(-c5ccccc5)noc4C)c3C[C@H]2CN1C(=O)c1ccccc1` belongs -0.414. On to `COc1ccc(-c2nc(-c3ccccc3)c3c(c2C)CO[Si]3(C(C)C)C(C)C)cn1`, for which the composite z-score stood at 0.125. In the case of `O=C1O[C@@H](c2ccccc2)[C@@H](c2ccccc2)N2[C@@H](c3ccc(O)cc3)[C@]3(C(=O)Nc4ccc(C#CC5=CCCCC5)cc43)[C@@H](C(=O)NC[C@H](O)c3ccccc3)[C@H]12` it was 1.49; in that of `CO[C@H]1O[C@H](CO)[C@@H](OC(=O)Nc2ccccc2-c2ccccc2)[C@H](OC(=O)Nc2ccc3c(c2)OCO3)[C@H]1OC(=O)Nc1ccc2c(c1)OCO2`, 0.298.

Consider `COC(=O)[C@@]1(Cc2ccc(F)cc2)[C@H]2c3cc(C(=O)N4CCCC4)n(CCN4CNCC4=O)c3C[C@H]2CN1C(=O)c1ccccc1`, for which the composite z-score was -1.29. As for `CN(C)CCCNC(=O)[C@@H]1c2ccccc2C(=O)N(Cc2ccccc2Cl)[C@H]1c1ccc(CO)cc1`, the composite z-score worked out at 0.0146.
